Data reported in PubChem BioAssay.
The source made the active and inactive calls.

Experiments:
[1] = tested on: Plasmodium falciparum Sir2 (PF13_0152, Sir2A); assay: Plasmodium falciparum Sir2A binding compounds – biochemical, small-molecule microarray, 635 nm fluorescence, primary screen (AID 1098); conditions: fluorescence 635 nm, higher = more signal;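 note: score merges spot fluorescence intensity with its signal-to-noise ratio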
[2] = probe aDKK1 binding to arrayed compounds – biochemical, biotinylated probe, 635/667 nm fluorescence, primary screen (AID 1099); conditions: small-molecule microarray, higher = more signal;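 note: score merges 667nm spot fluorescence with signal to noise across triplicate slides; reference of the scale not given here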
[3] = probe aCHRDL2 binding to arrayed compounds – biochemical, biotinylated probe, 635/667 nm fluorescence, primary screen (AID 1100); conditions: small-molecule microarray, higher = more signal
[4] = change in splice reporter luminescence, either direction, cell-based, HEK293, spliceosome inhibition project, primary screen (AID 1101); conditions: HEK293 splicing luciferase reporter, 24 h, higher = more signal, called active from +8 up or from −8 down;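 note: HEK293 cells carrying a splicing-competent luciferase reporter gene; test concentration not given here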
[5] = molecular target: Fibroblast growth factor 10 (Homo sapiens) (UniProt O15520); assay: compounds binding fibroblast growth factor 10 – biochemical, small-molecule microarray, 635 nm fluorescence, primary screen (AID 1102); conditions: FGF10 binding, fluorescence 635 nm, higher = more signal
[6] = tested on: glycogen synthase kinase-3 (GSK3A per assay name; protocol says GSK3B); assay: compounds binding glycogen synthase kinase-3 – biochemical, small-molecule microarray, 635 nm fluorescence, GSK3A, primary screen (AID 1103); conditions: fluorescence 635 nm, higher = more signal; note: the record names both GSK3A and GSK3B
[7] = molecular target: Epidermal growth factor receptor (Homo sapiens) (UniProt P00533); assay: compounds binding epidermal growth factor receptor – biochemical, small-molecule microarray, 635 nm fluorescence, primary screen (AID 1104); conditions: EGFR binding, higher = more signal;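 note: score merges 667 nm emission intensity with spot signal to noise over triplicate slides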
[8] = molecular target: Follistatin-related protein 3 (Homo sapiens) (UniProt O95633); assay: compounds binding follistatin-related protein 3 – biochemical, small-molecule microarray, 635 nm fluorescence, primary screen (AID 1105); conditions: FSTL3 binding, higher = more signal;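 note: score merges emission near 667 nm and signal to noise per printed spot across three slides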
[9] = molecular target: Dickkopf-related protein 1 (Homo sapiens) (UniProt O94907); assay: small molecules binding DKK1 protein – biochemical, small-molecule microarray, 635 nm fluorescence scan, primary screen (AID 1106); conditions: higher = more signal;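 note: score merges emission near 667 nm with signal to noise over three replicate slides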
[10] = tested on: Inhibin beta A chain (activin A); assay: small molecules binding activin A – biochemical, small-molecule microarray, 635 nm fluorescence scan, primary screen (AID 1107); conditions: INHBA, higher = more signal;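 note: mouse activin A protein probed at 4.33 µg/mL on printed slides; score merges bound-protein fluorescence near 667 nm with spot signal-to-noise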

Sequence of Follistatin-related protein 3 (Homo sapiens) (O95633 whole entry, looked up): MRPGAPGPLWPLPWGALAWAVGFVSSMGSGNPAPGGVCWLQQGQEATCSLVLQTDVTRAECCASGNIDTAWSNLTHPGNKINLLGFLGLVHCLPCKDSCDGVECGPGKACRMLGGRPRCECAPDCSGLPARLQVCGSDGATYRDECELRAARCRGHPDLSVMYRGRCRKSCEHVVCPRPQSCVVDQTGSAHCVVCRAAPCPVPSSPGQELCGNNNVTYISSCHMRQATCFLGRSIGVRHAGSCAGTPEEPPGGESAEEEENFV
Sequence of Epidermal growth factor receptor (Homo sapiens) (P00533 whole entry, looked up): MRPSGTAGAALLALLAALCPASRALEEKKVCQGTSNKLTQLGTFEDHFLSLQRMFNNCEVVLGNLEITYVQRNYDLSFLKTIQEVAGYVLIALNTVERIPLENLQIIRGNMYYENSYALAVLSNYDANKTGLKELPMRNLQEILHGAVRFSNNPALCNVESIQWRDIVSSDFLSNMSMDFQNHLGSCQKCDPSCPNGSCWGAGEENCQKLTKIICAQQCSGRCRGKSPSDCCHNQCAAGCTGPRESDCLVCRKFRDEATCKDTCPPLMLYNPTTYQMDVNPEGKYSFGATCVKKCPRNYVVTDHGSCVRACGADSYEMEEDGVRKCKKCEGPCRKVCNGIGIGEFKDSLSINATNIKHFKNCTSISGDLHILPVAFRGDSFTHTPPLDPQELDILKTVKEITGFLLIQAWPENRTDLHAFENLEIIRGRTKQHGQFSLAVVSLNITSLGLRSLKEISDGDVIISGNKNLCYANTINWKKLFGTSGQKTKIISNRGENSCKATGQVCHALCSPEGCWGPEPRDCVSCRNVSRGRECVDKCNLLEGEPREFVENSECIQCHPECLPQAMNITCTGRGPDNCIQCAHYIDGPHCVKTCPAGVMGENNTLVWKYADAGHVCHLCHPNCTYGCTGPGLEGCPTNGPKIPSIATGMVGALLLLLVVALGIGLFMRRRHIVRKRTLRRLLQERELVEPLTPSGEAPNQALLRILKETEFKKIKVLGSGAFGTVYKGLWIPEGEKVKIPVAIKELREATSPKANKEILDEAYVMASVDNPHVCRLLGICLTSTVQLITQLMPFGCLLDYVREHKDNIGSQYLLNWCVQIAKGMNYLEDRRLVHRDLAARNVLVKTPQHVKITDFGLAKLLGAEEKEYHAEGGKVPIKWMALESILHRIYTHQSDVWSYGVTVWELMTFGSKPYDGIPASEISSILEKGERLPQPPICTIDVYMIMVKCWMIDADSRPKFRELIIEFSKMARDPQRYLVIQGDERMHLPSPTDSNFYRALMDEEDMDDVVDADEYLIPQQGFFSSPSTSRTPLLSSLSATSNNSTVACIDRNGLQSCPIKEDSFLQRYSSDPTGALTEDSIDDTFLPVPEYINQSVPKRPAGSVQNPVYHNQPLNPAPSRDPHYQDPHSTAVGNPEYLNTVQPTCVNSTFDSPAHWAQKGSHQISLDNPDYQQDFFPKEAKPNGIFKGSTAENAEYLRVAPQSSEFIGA
Sequence of Dickkopf-related protein 1 (Homo sapiens) (O94907 whole entry, looked up): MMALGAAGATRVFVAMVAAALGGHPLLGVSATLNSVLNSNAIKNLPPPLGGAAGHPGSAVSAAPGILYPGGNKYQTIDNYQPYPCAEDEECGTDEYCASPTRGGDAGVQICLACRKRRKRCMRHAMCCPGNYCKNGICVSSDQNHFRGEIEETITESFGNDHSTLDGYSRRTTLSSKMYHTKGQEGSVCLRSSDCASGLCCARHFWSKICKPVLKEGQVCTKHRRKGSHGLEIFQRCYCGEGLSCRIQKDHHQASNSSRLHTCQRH
Sequence of Fibroblast growth factor 10 (Homo sapiens) (O15520 whole entry, looked up): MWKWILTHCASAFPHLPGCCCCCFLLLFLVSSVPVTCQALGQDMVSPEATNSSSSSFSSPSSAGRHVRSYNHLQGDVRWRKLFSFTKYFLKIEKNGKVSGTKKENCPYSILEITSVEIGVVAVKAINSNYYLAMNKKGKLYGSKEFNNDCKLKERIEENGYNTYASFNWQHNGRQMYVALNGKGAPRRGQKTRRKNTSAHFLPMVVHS

| SMILES | composite z-score [1] | composite z-score [2] | composite z-score [3] | z-score [4] | composite z-score [5] | composite z-score [6] | composite z-score [7] | composite z-score [8] | composite z-score [9] | composite z-score [10] |
| --- | --- | --- | --- | --- | --- | --- | --- | --- | --- | --- |
| O=C/C=C/c1ccc2c(c1)OCO2 | 0.229 | -0.295 | -0.475 | -0.675 (inactive) | 0.562 | 0.469 | 0.614 | 0.506 | 0.486 | 1.25 |
| CC(C)c1ccc(NN2C(C(O)c3cccc(O)c3)C=CC3C(=O)N(c4ccccc4)C(=O)C32)cc1 (stereo not given) | 0.996 | 0.808 | 0.835 | 0.689 (inactive) | 1.39 | 1.27 | 0.373 | 1.05 | -0.0143 | -0.251 |
| Cc1cc(C)c(C(O)C2C=CC3C(=O)N(C)C(=O)C3N2Nc2ccccc2)c(C)c1 (stereo not given) | 1.13 | 1.84 | 0.796 | 0.55 (inactive) | 0.636 | 0.399 | 0.745 | 0.38 | 0.209 | 1.25 |
| C=CCNC(=O)[C@@H]1[C@H]2C(=O)O[C@H](c3ccccc3)[C@H](c3ccccc3)N2[C@H](c2ccccc2OCCO)[C@@]12C(=O)Nc1ccc(C#CC3=CCCCC3)cc12 | 0.71 | -0.0328 | 0.111 | -0.829 (inactive) | 1.22 | 1.32 | 0.478 | 1.38 | 0.479 | 0.982 |
| COCCOC(=O)N1C(=O)[C@@]2(c3cc(C#CC4=CCCCC4)ccc31)[C@H](C(=O)N1CCc3cc(OC)c(OC)cc3C1)[C@H]1C(=O)O[C@H](c3ccccc3)[C@H](c3ccccc3)N1[C@@H]2c1ccccc1OCCO | 0.763 | -0.0567 | 0.185 | -0.176 (inactive) | 0.964 | 1.2 | 0.501 | 1 | 0.406 | 0.59 |
| COc1ccc(CCNC(=O)[C@@]2(c3ccc([N+](=O)[O-])cc3)CC(=O)N(CC34CC5CC(CC(C5)C3)C4)[C@@H]2c2ccc(CO)cc2)cc1 | 1.06 | 1.38 | 0.764 | 0.539 (inactive) | 0.76 | 1.07 | 0.453 | 1.03 | 0.828 | 0.432 |
| CC(C)C(O)C1C=CC2C(=O)N(c3ccccc3)C(=O)C2N1Nc1ccc(C#N)cc1 (stereo not given) | 1.08 | 1.27 | 1.26 | 0.251 (inactive) | 1.17 | 0.681 | 0.0839 | 1.22 | -0.512 | 0.942 |
| CCN(CC)c1ccc(N2CC=CC34O[C@@H]5C=CCCOC(=O)C5[C@H]3C(=O)N(CCCCCO)[C@@H]4C2=O)cc1 (stereo not given in full) | -0.144 | -0.0409 | 0.0109 | -0.779 (inactive) | -0.292 | -0.139 | -0.76 | -0.339 | -0.182 | 1.52 |
| CC(C)OC(=O)CC(=O)CC(O)c1ccc(C#N)cc1 (stereo not given) | -0.165 | 0.715 | 1.23 | -1.74 (inactive) | 0.169 | 0.148 | -0.361 | 0.078 | -0.997 | 0.891 |
| COCCOC(=O)N1C(=O)[C@@]2(c3ccccc31)[C@H](C(=O)NC[C@H](O)c1ccccc1)[C@H]1C(=O)O[C@H](c3ccccc3)[C@H](c3ccccc3)N1[C@@H]2c1ccc(OCCO)cc1 | 1.38 | 0.0185 | -0.131 | -1.81 (inactive) | 1.08 | 1.27 | 1.13 | 1.51 | 1.01 | 0.955 |
| COc1ccc(C(O)C2C=CC3C(=O)N(c4ccccc4)C(=O)C3N2Nc2ccc([N+](=O)[O-])cc2)cc1OCc1ccccc1 (stereo not given) | 1.4 | 1.86 | 1.15 | 0.465 (inactive) | 1.02 | 0.735 | 0.534 | 0.763 | -0.0143 | 1.07 |
| O=c1cccc(C=Cc2ccccc2)o1 | -1.32 | 0.121 | 0.756 | -0.121 (inactive) | -0.629 | 0.0144 | -1.16 | -0.657 | -1.36 | 0.758 |
| CCOC(=O)C[C@H]1[C@H](OC(=O)c2ccc(-c3ccccc3)cc2)[C@@H](NC(=O)c2ccc(-c3ccccc3)cc2)c2cc(OCCCO)ccc2N1C(=O)Cc1ccc(OC)cc1 | -0.253 | -0.0067 | 0.45 | 0.101 (inactive) | 0.256 | -0.194 | -0.0509 | -0.0478 | 0.0032 | 0.638 |
| COc1ccc(NN2C(C(O)c3ccc(OC)c(OCc4ccccc4)c3)C=CC3C(=O)N(C4CCCCC4)C(=O)C32)cc1 (stereo not given) | 0.897 | 0.686 | 0.627 | -0.306 (inactive) | 0.622 | 0.995 | 0.216 | 1 | -0.228 | 1.13 |
| O=C1O[C@@H](c2ccccc2)[C@@H](c2ccccc2)N2[C@@H](c3ccc(O)cc3)[C@]3(C(=O)Nc4ccc(C#CC5=CCCCC5)cc43)[C@@H](C(=O)O)[C@H]12 | 1.14 | 0.799 | 0.999 | -1.05 (inactive) | 0.277 | 0.653 | 0.035 | 0.545 | 0.0526 | 1.19 |
| [N-]=[N+]=NCc1ccccc1C[C@]1(C(=O)NCC(O)CO)N=C(c2ccc(OCCCO)cc2)O[C@H]1c1ccccc1N=[N+]=[N-] (stereo not given in full) | 0.3 | 1.38 | 1.1 | -1.58 (inactive) | 0.0684 | 0.091 | -0.166 | -0.318 | -0.894 | 0.967 |
| Cc1ccc(S[C@]2(C(=O)O)CC(=O)N(C3Cc4ccccc4C3)[C@@H]2c2ccc(CO)cc2I)cc1 | 0.787 | 0.425 | 1.05 | -0.0201 (inactive) | -0.345 | -0.695 | -1.04 | -0.75 | -0.649 | 1.11 |
| COCCOC(=O)N1C(=O)[C@@]2(c3cc(C#CC4=CCCCC4)ccc31)[C@H](C(=O)NC[C@H](O)c1ccccc1)[C@H]1C(=O)O[C@H](c3ccccc3)[C@H](c3ccccc3)N1[C@@H]2c1ccc(O)cc1 | 1.14 | 0.298 | 0.124 | -1.06 (inactive) | 1.22 | 1.3 | 0.663 | 1.41 | 1.06 | 1.01 |
| C=CCC(OC(C)=O)[C@@H]1[C@@H](N(Cc2cc3ccccc3o2)C(=O)c2ccc(C)cc2)c2cc(OCCCO)ccc2N1C(=O)c1ccc2ccccc2c1 (stereo not given in full) | -0.119 | -0.0022 | 0.263 | -0.422 (inactive) | 0.299 | -0.274 | 0.105 | 0.194 | 0.0379 | 1.46 |
| COCCOC(=O)N1C(=O)[C@@]2(c3ccccc31)[C@H](c1ccc(O)cc1)N1[C@H](c3ccccc3)[C@H](c3ccccc3)OC(=O)[C@H]1[C@@H]2C(=O)N1CCc2cc(OC)c(OC)cc2C1 | 1.25 | 0.203 | 0.404 | -0.832 (inactive) | 1.36 | 0.92 | 0.869 | 1.03 | 0.84 | 0.451 |
| COC(=O)[C@@]1(Cc2ccccc2)[C@H]2c3cc(C(=O)N4CCCC4)n(Cc4ccc(C)o4)c3C[C@H]2CN1C(=O)c1ccccc1 | 1.21 | 0.526 | 1.13 | -2.62 (inactive) | -0.143 | 0.0411 | 0.36 | 0.276 | -0.578 | 1.23 |
| CC(C)N1C(=O)[C@@]2(c3ccc([N+](=O)[O-])cc3)CC(=O)N(CC34CC5CC(CC(C5)C3)C4)[C@@H]2c2ccc(CO)cc21 | -0.732 | -0.0981 | 0.226 | 0.477 (inactive) | -0.51 | -0.829 | -1.81 | -0.603 | -0.734 | 0.0207 |
| COCCOC(=O)N1C(=O)[C@@]2(c3cc(C#CCC(C(=O)OC)C(=O)OC)ccc31)[C@H](C(=O)N1CCCCCCC1)[C@H]1C(=O)O[C@H](c3ccccc3)[C@H](c3ccccc3)N1[C@@H]2c1ccc(OCCO)cc1 | 1.74 | 2.72 | 1.65 | 0.161 (inactive) | 1.45 | 1.35 | 1.76 | 1.65 | 2.25 | 1.62 |
| CCCCC(CC)C(O)C1C=CC2C(=O)N(c3ccccc3)C(=O)C2N1Nc1ccccc1 (stereo not given) | 0.889 | 0.674 | 0.932 | -0.901 (inactive) | 0.753 | 0.0129 | -0.456 | 1.13 | -0.648 | 1.02 |
| CC(C)C(=C=CC[C@@H](O)c1ccccc1OCCO)C[C@@H](O)c1ccccn1 | 1.52 | -0.235 | -0.448 | 0.446 (inactive) | 1.05 | 0.556 | 0.141 | 0.425 | 0.34 | 0.715 |
| O=C1O[C@@H](c2ccccc2)[C@@H](c2ccccc2)N2[C@@H](c3ccc(OCCO)cc3)[C@]3(C(=O)Nc4ccccc43)[C@@H](C(=O)Nc3nc4ccccc4s3)[C@H]12 | 1.66 | 0.738 | 0.478 | -0.876 (inactive) | 1.31 | 1.07 | 0.528 | 1.15 | 0.651 | 0.411 |
| Cc1ccc(S[C@]2(C(=O)NCc3ccccc3)CC(=O)N(Cc3ccccc3Cl)[C@@H]2c2ccc(CO)cc2I)cc1 | 0.49 | 0.302 | 1.13 | -1.6 (inactive) | -0.761 | -0.528 | -1.17 | -0.689 | -1.22 | 0.962 |
| CCCCC=C[C@@H](NC(=O)c1ccc(C(=O)OC)cc1)c1ccccc1 | 0.741 | -0.095 | 0.613 | -3.67 (inactive) | 0.335 | 0.804 | 0.239 | 0.279 | 0.393 | 0.629 |
| COc1ccccc1CN1C(=O)c2ccccc2[C@@H](C(=O)NCCN2CCOCC2)[C@@H]1c1ccc(CO)cc1 | 1.5 | -0.0936 | 0.658 | -0.468 (inactive) | -0.264 | 0.342 | -0.502 | -0.334 | -0.0485 | 0.52 |
